Assay outcomes as filed in PubChem BioAssay.
SUMO Mot1 rescue: inhibitors of SUMOylation pathway: yeast Mot1-301 growth rescue; S. cerevisiae Mot1-301 growth rescue, ATP luminescence, 38.5C; percent above DMSO median, 100 means doubled; growth rescue, % at 18.8 µM; hit rate 1% among 320,000;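 active means every valid replicate shows activation above 250% relative to neutral control wells; inactive means the rest, any valid replicate at or below 250%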
CHT inh: inhibitors of human choline transporter CHT; hit rate 0.86% among 310,000; AID 488975; Q9GZV3; B-score at 10 µM; CHT-expressing cells, membrane potential dye, choline response; hits give low values;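 active means B-score over 3 SD under the library average, and starting fluorescence ratio not unusually high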;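 further: choline stimulus applied at its EC90 after an EC20 pre-addition; B-score computed on integrated fluorescence ratio after choline addition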
Target sequence (Q9GZV3 whole entry, looked up): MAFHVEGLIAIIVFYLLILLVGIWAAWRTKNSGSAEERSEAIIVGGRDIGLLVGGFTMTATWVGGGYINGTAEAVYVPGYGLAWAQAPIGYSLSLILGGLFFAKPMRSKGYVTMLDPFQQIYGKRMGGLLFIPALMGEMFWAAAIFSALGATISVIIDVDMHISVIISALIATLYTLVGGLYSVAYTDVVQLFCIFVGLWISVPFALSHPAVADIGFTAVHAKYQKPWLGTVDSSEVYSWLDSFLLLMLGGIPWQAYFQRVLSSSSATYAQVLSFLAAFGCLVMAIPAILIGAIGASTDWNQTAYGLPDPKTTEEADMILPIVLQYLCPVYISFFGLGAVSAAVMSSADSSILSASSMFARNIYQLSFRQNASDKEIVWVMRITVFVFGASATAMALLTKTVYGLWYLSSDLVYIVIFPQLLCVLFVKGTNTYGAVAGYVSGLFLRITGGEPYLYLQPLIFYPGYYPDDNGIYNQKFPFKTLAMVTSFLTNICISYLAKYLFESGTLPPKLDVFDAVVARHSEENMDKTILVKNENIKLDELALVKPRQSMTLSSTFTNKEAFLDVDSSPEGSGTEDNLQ
NLRP3 yeast inh: blocks the NALP3 inflammasome reconstituted in yeast; Yeast reconstituted NLRP3/ASC/caspase-1, beta-gal luminescence, 24 h; inhibition, % at 10 µM; hit rate 0.39% among 330,000;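 active means inhibition of 50% or more; inactive means inhibition below 50%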
NALP1 inh: NALP1 inhibition; S. cerevisiae NALP1/ASC/caspase-1 growth, X-gal OD620, 72 h; inhibition, % at 10 µM; hit rate 0.61% among 280,000; in the data active means inhibition mostly above about 24%, no sharp cut-off; inactive means mostly below about 32%
CHT allo act: human CHT allosteric activation | Q9GZV3 | CHT-expressing cells, membrane potential dye, choline EC20; hits give high values; LV-AA mutant CHT in HEK293 cells | B-score at 10 µM | hit rate 0.49% among 310,000 | AID 488977;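 active means initial fluorescence not abnormally high and integrated response B-score, plate-corrected, over 3 SD above library mean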
A1 inh: inhibitors of the anti-apoptotic protein A1, read as caspase activation; hit rate 0.066% among 330,000; MEF A1-2A-BIM cells, Caspase-Glo 3/7 luminescence, 3 h; percent of clofoctol response, vehicle zero; caspase activation, % (test concentration not listed); AID 2462;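 active means over half of replicate activation scores above 10%, or exactly half above 10 with the replicate mean above 10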
Mot1 SUMO dose: SUMO pathway inhibitors in yeast Mot1-301 growth; shares compounds with SUMO Mot1 rescue; S. cerevisiae Mot1-301 galactose growth, ATP luminescence, 24 h; -100 = growth of slx-deleted rescue strain; growth activity, percent, % at 42 µM; 2,300 tested, under 10 active;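 active means Signal drops as the depositor expects, and the fitted half-maximal dose is no more than ten times the top valid tested dose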;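 further: more negative values mean stronger growth rescue toward the control strain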
Each line names hits and unclear results; the compound was inactive in the other large screens (follow-up assays come after a bar, where shown); ! = not confirmed by another sample. This is a sample that favours compounds with a hit; in the whole collection about 3% have one here.

CSCCC(=O)N1CCCC(N(C)CCc2ccccc2)C1 (centres undefined)	none
Cc1cccc(NC(=O)CSCC(=O)N2CCCc3ccccc32)c1	SUMO Mot1 rescue 503 (no result: NALP1 inh) | Mot1 SUMO dose inactive
CC1=Nc2ccccc2/C1=C\c1nc(-c2ccccc2)oc1O	SUMO Mot1 rescue 623 | Mot1 SUMO dose inactive
CCOc1ccccc1CN1CCN(Cc2ccon2)CC1CCO (centres undefined)	SUMO Mot1 rescue 817 | Mot1 SUMO dose inactive
Cc1cc(=O)[nH]c2ccc(S(=O)(=O)Nc3ccccc3)cc12	none (no result: NALP1 inh)
Cc1ccccc1-c1nc(CN2CCCC(C(=O)NCc3cccnc3)C2)c(C)o1 (centres undefined)	SUMO Mot1 rescue active | Mot1 SUMO dose inactive
CCCNC(=O)C(Cc1ccc(F)cc1)NC(=O)c1ccccc1 (centres undefined)	none (no result: CHT inh, NALP1 inh, CHT allo act)
O=C(NC(=S)NNC(=O)c1ccccc1O)c1cccc([N+](=O)[O-])c1	SUMO Mot1 rescue 368.2 | Mot1 SUMO dose inactive
CC(C)(CNC(=O)c1cccs1)CNC(=O)c1cccs1	SUMO Mot1 rescue 667 | Mot1 SUMO dose inactive
Cc1ccc(S(=O)(=O)N(C)CC(=O)O/N=C(\N)c2cccc(Br)c2)cc1	none
CCN(CC)S(=O)(=O)c1ccc(NC(=O)c2ccc(N3CCCC3=O)cc2)cc1	none (no result: CHT inh, NALP1 inh, CHT allo act)
CN(CC(=O)Nc1cccc(F)c1)CC(=O)Nc1cccc(S(=O)(=O)N2CCCCCC2)c1	none
O=C(NC1CCCCC1)c1ccc2snnc2c1	SUMO Mot1 rescue 528.9 | Mot1 SUMO dose inactive
CCOC(=O)c1c(C)[nH]c2c1cc(O)c1ccccc12	SUMO Mot1 rescue 769.3 | Mot1 SUMO dose inactive
Cn1c(=O)c2c(ncn2CC(=O)N2CCCCCC2)n(C)c1=O	SUMO Mot1 rescue active (no result: NALP1 inh) | Mot1 SUMO dose inactive
CCN(CC)C(=O)N1CCN(S(=O)(=O)c2ccc(C)cc2)CC1	none
C[C@@H](C(=O)CC(=O)OC(C)(C)C)[C@@H](O)c1ccccc1	none
CC(=O)c1cccc(NC(=O)CSc2nc3ccccc3c(=O)n2CCCN2CCOCC2)c1	none (no result: CHT inh, NALP1 inh, CHT allo act)
COc1ccc(/C=N/NC(=O)c2nnn(-c3nonc3N)c2-c2cccs2)cc1OC	SUMO Mot1 rescue 399 | Mot1 SUMO dose inactive
CCOc1cc(S(=O)(=O)NCc2ccc3c(c2)OCO3)c(C)cc1C	SUMO Mot1 rescue 700.5 | Mot1 SUMO dose inactive
C[C@H](NC(=O)c1nc[nH]c1C(=O)N1CCNCC1)C(=O)OCc1ccccc1	none (no result: NALP1 inh)
O=C(CSc1nc(=O)n2ccccc2n1)N1CCN(c2ccccc2)CC1	SUMO Mot1 rescue 559.0 (no result: NALP1 inh) | Mot1 SUMO dose inactive
CC1CCCN(c2c([N+](=O)[O-])c(=O)oc3ccccc23)C1 (centres undefined)	none (no result: NALP1 inh)
Cn1c(C(=O)NCCN2CCOCC2)cc2c(=O)n(C)c3ccccc3c21	none
O=C1CSC(c2ccc(F)c(F)c2)N1c1ccccc1F (centres undefined)	SUMO Mot1 rescue 891 | Mot1 SUMO dose inactive
CCOC(=O)C1CCN(Cc2ccc(OCc3ccccc3)cc2)CC1	SUMO Mot1 rescue 555 | Mot1 SUMO dose inactive
C[C@H](CO)N1C[C@H](C)[C@@H](CN(C)C(=O)Nc2ccc3c(c2)OCO3)Oc2ccc(NC(=O)Nc3ccc4c(c3)OCO4)cc2C1=O	none (no result: CHT inh, NALP1 inh, CHT allo act)
Nc1cc(Cl)ccc1N1CCOCC1	SUMO Mot1 rescue 464.6 | Mot1 SUMO dose inactive
COC/C=C/C1=CC2=CC(=O)C(C)(OC(=O)c3cnc4ccccc4n3)C(=O)C2=CN1CCOC (centres undefined)	SUMO Mot1 rescue 519 (no result: NALP1 inh) | Mot1 SUMO dose inactive
COc1ccc(OC)c(CCNC(=O)c2ccc3c(c2)N(Cc2ccc(F)cc2)CCS3)c1	SUMO Mot1 rescue 364.6 | Mot1 SUMO dose inactive
COC(=O)c1ccc(CNC(=O)c2ccc3c(c2)S(=O)(=O)N=C2CCCCCN23)cc1	none (no result: CHT inh, NALP1 inh, CHT allo act)
CCn1c(COc2ccccc2C)nnc1SCC(=O)CC(=O)Nc1ccccc1OC	none
COCC(=O)Nc1c(C(=O)Nc2ccc3c(c2)OCO3)oc2ccccc12	SUMO Mot1 rescue 415 | Mot1 SUMO dose inactive
O=C(CCNS(=O)(=O)c1cccc2nsnc12)NCCC1=CCCCC1	SUMO Mot1 rescue 712 | Mot1 SUMO dose inactive
COc1ccc(CCNC(=O)CSc2nc3[nH]ncc3c(=O)n2-c2ccc(Cl)cc2Cl)cc1OC	none
COc1cccc(C2N=C(c3ccccc3C)NO2)c1OC (centres undefined)	none
NC(=O)NC(=O)COC(=O)/C=C/c1cccs1	SUMO Mot1 rescue 405 | Mot1 SUMO dose inactive
COc1ccc(-c2cc(C#N)nc(N3CCN(c4ccccc4)CC3)n2)cc1	SUMO Mot1 rescue 425 | Mot1 SUMO dose inactive
COc1ccccc1CNCc1cc(OC)c(OC)c(OC)c1	SUMO Mot1 rescue active | Mot1 SUMO dose inactive
COc1ccc(CNC(=O)CN2CCN(c3ccccc3)CC2)cc1	none
CN1C(C(=O)Nc2ccccn2)=C(O)c2sccc2S1(=O)=O	SUMO Mot1 rescue 982! | Mot1 SUMO dose inactive
Cc1ccc2nc(-c3ccc(NS(=O)(=O)c4ccc(F)c(F)c4)cc3)sc2c1	none (no result: NLRP3 yeast inh)
COc1cc(/C=C/C(=O)N(C)CC(=O)Nc2ccccc2SC)cc(OC)c1OC	none (no result: CHT inh, NALP1 inh, CHT allo act)
Fc1ccccc1-c1cc2ccccc2cn1	none (no result: CHT inh, NALP1 inh, CHT allo act)
O=C1CCc2cc(S(=O)(=O)N3CCCCC3)cc3c2N1CC3	none (no result: NALP1 inh)
O=S(=O)(NCc1cccc(C(F)(F)F)c1)NCc1ccccc1F	SUMO Mot1 rescue active | Mot1 SUMO dose inactive
Cc1ccc(-c2csc3ncn(CC(=O)N4CCOCC4)c(=O)c23)cc1	SUMO Mot1 rescue 362 | Mot1 SUMO dose inactive
CCC1CCCCN1CCCCOc1cccc(Cl)c1 (centres undefined)	A1 inh inconclusive
CCCCC[C@@H]1C=C(C(=O)O)[C@H](c2cccc(C)c2)N1S(=O)(=O)c1ccc(C)cc1	none (no result: CHT inh, NALP1 inh, CHT allo act)
CCOc1cc(N2CCOCC2)c(OCC)cc1NC(=O)c1ccc(OC)c(S(=O)(=O)N2CCOCC2)c1	none (no result: CHT inh, NALP1 inh, CHT allo act)
O=C(c1cccc(C(F)(F)F)c1)C1CCCN(Cc2cccc(OCCO)c2)C1 (centres undefined)	none
CCN=C1S/C(=C/c2ccc(-c3ccc(F)cc3)o2)C(=O)N1CC	SUMO Mot1 rescue 956 | Mot1 SUMO dose inactive
COc1ccc2c(c1)OC[C@H]1[C@H]2N2C(=O)c3cc(C)ccc3NC(=O)[C@@]2(C)[C@H]1c1ccccc1	SUMO Mot1 rescue active (no result: CHT inh, NALP1 inh, CHT allo act) | Mot1 SUMO dose inactive
COc1ccccc1OCc1nc(C#N)c(N2CCCC2)o1	none
CS(=O)(=O)NCc1ccc(C(=O)NC2CCCCC2)cc1	SUMO Mot1 rescue 617.4 | Mot1 SUMO dose inactive
COc1ccc(S(=O)(=O)N2CCOCC2)cc1NC(=O)c1ccc(OC(F)F)cc1	none (no result: SUMO Mot1 rescue, CHT inh, NALP1 inh, CHT allo act, A1 inh)
Cc1ccc(NC(=O)NNC(=O)Cn2nc(-c3ccccc3)c(-c3ccccc3)c(C#N)c2=O)cc1	SUMO Mot1 rescue 364 | Mot1 SUMO dose inactive
O=C(N/N=C/c1cccs1)c1cncc(Br)c1	SUMO Mot1 rescue 470 | Mot1 SUMO dose inactive
